Compound activity from PubChem.
A selection: hits, their analogues and other compounds. The true share with any hit is near 6.9%.
NR3A LBD binder: binders of NR3A ligand-binding domain, primary screen, biophysical, differential scanning fluorimetry, uHTS; AID 1259313, 2017; NR3A LBD differential scanning fluorimetry, Tm shift; 0% = protein alone, 100% = glycine-bound protein; Glutamate receptor ionotropic, NMDA 3A (GRIN3A) ligand-binding domain; 340,000 tested, 2.5% active; Tm shift relative to glycine control, % at 25 µM;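 active = melting temperature shift of at least 10% of the positive control shift, at one fixed dose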
MPTP inh: mitochondrial permeability transition pore inhibitors, primary screen, biochemical, isolated mouse mitochondria, absorbance; Ca2+ swelling absorbance, 30 min; inhibition, % at 10 µM; 360,000 tested, 1.4% active; AID 602449, 2012;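 active = inhibition of 50% or more, scaled per plate between neutral and stimulator controls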
Mdm2 MdmX PPI: inhibitors of human Mdm2-MdmX association, primary screen, cell-based, luminescence, split luciferase, SaOS-2, uHTS | SaOS-2 split-luciferase Mdm2/MdmX complementation | inhibition, % at 8 µM | 330,000 tested, 3% active;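 active = inhibition of at least 50% at 8 µM in the primary screen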
CSC inhib: cancer stem cell viability inhibitors, primary screen, luminescence. inhibition, % at 7.5 µM. AID 2717, 2010. cancer stem cell-like cells viability. 300,000 tested, 1.1% active; in the data active = inhibition above about 75%; tested in HMLE shEcad cells
Beta cell apopt: inhibitors of cytokine-induced beta cell apoptosis, primary screen, luminescence | 300,000 tested, 0.8% active | protection from apoptosis, % (no concentration beside the values) | INS-1E cytokine-induced death, ATP luminescence, 48 h; percent of positive-control rescue, neutral wells zero | AID 435005, 2010;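 active = Every replicate reaches about 75%, or at least half do and their mean reaches it too, limit read from the data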;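 note: higher means more ATP so stronger rescue from cytokine killing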
SKKanGAS inh: S. pyogenes SKKanGAS growth inhibitors in kanamycin, primary screen, streptokinase expression inhibitor project, SKKanGAS strain, BacTiter-Glo luminescence. AID 1662, 2009. inhibition, % at 7.5 µM. 6 h. 300,000 tested, 1.3% active;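 active = mean replicate score, as percent of positive control median, at least 50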;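 note: strain carries kanamycin resistance gene driven by streptokinase promoter and grows in 40 µg/ml kanamycin; loss of luminescence reflects streptokinase promoter inhibition or plain growth inhibition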
Of the large screens only hits and unclear results are named; the others gave an inactive call.

CCCc1c(C(=O)N/N=C/c2ccc(C)s2)nnn1-c1nonc1N	none
Cc1cccc(OCCNc2cc(N3CCN(C)CC3)ccc2[N+](=O)[O-])c1	CSC inhib 80
CCOC(=O)c1cnn(-c2ccc(NS(=O)(=O)c3ccc(Cl)cc3)cc2)c1C(F)(F)F	NR3A LBD binder 16, SKKanGAS inh 55
CCCc1c(C(=O)N/N=C/c2ccc(OCc3ccccc3)cc2)nnn1-c1nonc1N	none (no result: NR3A LBD binder, Mdm2 MdmX PPI, CSC inhib, Beta cell apopt, SKKanGAS inh)
COc1cc(C=C2Cc3ccccc3C2=O)cc(OC)c1OC	none (no result: NR3A LBD binder, Mdm2 MdmX PPI, CSC inhib, Beta cell apopt, SKKanGAS inh)
O=C(Nc1cccnc1)c1cccnc1Cl	none
Cc1ccc(Cc2cnc(N3C(=N)SC(C)C3=O)s2)cc1 (configuration not stated)	SKKanGAS inh 90
COc1ccc2c(CN(C)Cc3ccccc3)cc(=O)oc2c1	none (no result: NR3A LBD binder, Mdm2 MdmX PPI, CSC inhib, Beta cell apopt, SKKanGAS inh)
c1ccc(CNc2ncnc3c2oc2ccccc23)nc1	none
Cc1ccccc1N(CC(=O)NCCc1ccccc1)C(=O)c1csnn1	none (no result: CSC inhib)
CCN(CC)C(=O)Cn1cc(C(=O)C(=O)NCc2ccccn2)c2ccccc21	none
Oc1ccc(C[C@@H]2CNC(=S)N2CCc2cc(C(F)(F)F)cc(C(F)(F)F)c2)cc1	NR3A LBD binder 34
CCc1nnc(NC(=O)CN2CCOCC2)s1	NR3A LBD binder 14
Cc1ccc(NC(=O)CSC2=C(C#N)C(c3ccco3)C3=C(CCCC3=O)N2)cc1 (configuration not stated)	none
Cc1ccc(C(=O)Nc2nnc(-c3ccc(C(C)(C)C)cc3)s2)cc1	NR3A LBD binder 10
CCn1c(=O)c(C(=O)NCCCc2ccccc2)c(O)c2ccccc21	none
Nc1nc(N)c2ncn(C3C=CC(CO)C3)c2n1 (configuration not stated)	none (no result: NR3A LBD binder, Mdm2 MdmX PPI, CSC inhib, Beta cell apopt, SKKanGAS inh)
O=C(/C=C/c1cccnc1)c1ccc(NC(=O)c2cccc(Br)c2)cc1	NR3A LBD binder 26
O=c1ccc(N=Nc2ccccc2)ccc1O	SKKanGAS inh 91 (no result: Mdm2 MdmX PPI)
CCC1CCc2c(sc(NC(=O)c3ccco3)c2C(N)=O)C1 (configuration not stated)	NR3A LBD binder 715
O=c1[nH]c(-c2ccccc2)c(-c2ccccc2)o1	none
Cc1ccc(C(=O)Nc2cccc([N+](=O)[O-])c2)cc1S(=O)(=O)Nc1ccc(C(=O)O)cc1	none
Fc1ccccc1NC(=S)NCCc1ccccc1	none
COCCN(Cc1cccs1)S(=O)(=O)c1ccc(-c2ccc(=O)[nH]n2)s1	none
Cc1ccc2nc(-c3ccc(-c4cccc(Cl)c4)cc3)c(NCc3ccccc3)n2c1	CSC inhib 91, Beta cell apopt 121
CN(C(=O)c1ccc(NC(=O)Cc2ccc(NC(=O)C3CCN(S(=O)(=O)c4cccc([N+](=O)[O-])c4)CC3)cc2)cc1)C1CCCC1	NR3A LBD binder 10 (no result: Mdm2 MdmX PPI, CSC inhib, Beta cell apopt, SKKanGAS inh)
CSc1ccc(S(=O)(=O)NCCCOC(C)C)cc1	none
O=C(N/C=N/OCc1ccc(Cl)cc1Cl)NOCc1ncc(C(F)(F)F)cc1Cl	CSC inhib 124
CC(=O)Nc1ccc(S(=O)(=O)Nc2cccc(C(=O)NC(C)(C)C)c2)cc1	NR3A LBD binder 13
CCOC(=O)C1CCN(C(=O)c2ccc(C)c(S(=O)(=O)N3CCCC3)c2)CC1	NR3A LBD binder 11
Cc1nc2nc(SCc3ccccc3)[nH]n2c(=O)c1CCC(C)C	none
Cc1cc([N+](=O)[O-])nn1CC(=O)N/N=C/c1ccc(O)cc1O	CSC inhib 80
COc1ccc(CCNC(=O)c2nnn(CC(=O)Nc3ccccc3C)c2N)cc1OC	none
CSc1nc2ccc(NS(=O)(=O)c3ccccc3F)cc2s1	none
CCCn1c(SCC(=O)NCc2ccc3c(c2)OCO3)n[nH]c1=O	none (no result: CSC inhib, SKKanGAS inh)
CN1c2ccsc2C(O)=C(C(=S)Nc2ccc(F)c(Cl)c2)S1(=O)=O	NR3A LBD binder 26 (no result: Beta cell apopt)
C/C(N)=C(/C#N)C(=O)COC(=O)c1cc(-c2ccc(Br)cc2)nc2ccccc12	NR3A LBD binder 18, SKKanGAS inh 70 (no result: Mdm2 MdmX PPI)
Nc1nonc1-n1nnc(C(=O)N/N=C/c2ccncc2)c1CSc1ccccc1	NR3A LBD binder 11
COC(=O)c1ccccc1NC(=O)c1ccnn1C	none
